Screens from PubChem BioAssay.
Shown are actives, neighbours in structure and some others; about 5.2% of the full set was active somewhere.
SMARCA2 act: increases SMARCA2 function in MMTV reporter cells | activation, % at 9.1 µM | hit rate 1% among 370,000 | MG213 cells, MMTV-luciferase reporter, dexamethasone, overnight; in the data active = activation above about 7.8%
Vif inh: inhibitors of HIV Vif; HEK293T cells, Vif self-association by quenched fluorescence, imaging, 24 h; inhibition, % at 7.49 µM; hit rate 0.35% among 340,000; AID 602346; in the data active = inhibition above about 50%, passing the limit was not always enough; inconclusive = no clear call, values can overlap the other calls; inactive = below about 31%
GRIN3A LBD mod: modulators (binders) of human NR3A ligand-binding domain; NR3A LBD differential scanning fluorimetry, Tm shift; 0% = protein alone, 100% = glycine-bound protein; Tm shift relative to glycine control, % at 25 µM; hit rate 2.5% among 340,000;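 active = melting temperature shift of at least 10% of the positive control shift, at one fixed dose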
NadD block: NadD (S. aureus) enzyme inhibition; purified NadD enzyme, colorimetric absorbance read-out; inhibition, % at 20 µM; hit rate 0.78% among 360,000; in the data active = inhibition above about 26%
SKN-1 inh: inhibitors of C. elegans SKN-1; hit rate 0.49% among 360,000; C. elegans VP596 Pgst-4::GFP/RFP ratio, acrylamide-induced, 24 h; AID 624304; inhibition, % at 21.8 µM;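 active = interference check ratio from 0.5 to 1.5 plus GFP to RFP signal ratio inhibition reaching or exceeding a fixed threshold, cut at about 30% in these data, passing the limit was not always enough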
esBAF inh: inhibitors of esBAF chromatin remodeling in mouse ES cells | Bmi1-luciferase knock-in reporter, 24 h; 100% = twice the neutral-well signal | reporter increase, % at 12.5 µM | hit rate 2% among 350,000 | AID 602393; in the data active = activation above about 40%; inconclusive = no clear call, values can overlap the other calls;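 also: a rise in the Bmi1 reporter signal indicates esBAF inhibition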
A number is an active result; – = inactive; ? = inconclusive; · = not tested or not shown.

SMILES	SMARCA2 act	Vif inh	GRIN3A LBD mod	NadD block	SKN-1 inh	esBAF inh
CC(=O)c1cccc(NC(=O)Nc2cnn(Cc3ccc(Cl)cc3Cl)c2)c1	–	–	14.1	–	–	–
O=C(NCc1ccccc1)c1c[nH]c2ccc(F)cc2c1=O	–	–	–	–	–	–
COc1ccc(Nc2nc3ccc(OC)cc3s2)cc1	–	–	28	–	–	·
Cc1ccsc1/C=C/c1ccc2ccccc2n1	–	–	–	–	–	–
CC(=O)c1c(OC(=O)c2ccccc2Br)ccc2c(C)cc(=O)oc12	–	–	13	–	–	·
O=C(Cc1n[nH]c(=O)[nH]c1=O)N/N=C/c1c(O)ccc2ccccc12	–	–	–	–	–	·
CCCCc1nnc(NC(=O)Cc2ccc(OC)c(S(=O)(=O)N3CCOCC3)c2)s1	–	–	–	–	–	·
Cc1ccc(NC(=O)/C(C#N)=C/c2ccc(C)s2)c(C)c1	–	·	–	–	–	42.0
COc1ccccc1-c1ccc2c(c1)O[C@@H](CN(C)C(=O)c1ccccc1)[C@@H](C)CN([C@@H](C)CO)S2(=O)=O	·	·	·	·	·	–
C=CCn1c(-c2ccc(OC)cc2)nc2ccccc21	–	–	–	–	–	41
C[C@@H]1CCCCO[C@H](CN(C)S(C)(=O)=O)[C@@H](C)CN([C@H](C)CO)C(=O)c2cc(NS(=O)(=O)c3cccs3)ccc2O1	·	·	·	·	·	–
Nc1ccccc1SCC(=O)N1CCc2ccccc21	–	–	–	–	–	–
CCCCOC(=O)Nc1ccc(C(N)=O)cc1	–	–	–	–	–	?
COC(=O)C1=C(C)N(Cc2ccccc2)C(=NCCc2ccccn2)N[C@H]1c1cccc(F)c1	–	–	–	–	37	–
COc1ccccc1NC(=O)N(C)C[C@@H]1Oc2ncc(C#CC(C)C)cc2C(=O)N([C@@H](C)CO)C[C@H]1C	·	·	·	·	·	–
O=[N+]([O-])c1cc(Cl)ccc1N1CCOCC1	–	–	–	–	–	–
Cc1ccc(C(=O)N/N=C\c2ccccc2[N+](=O)[O-])cn1	–	–	–	–	–	53
CC(=O)Cc1nsc(NC(=O)c2cn(-c3ccccc3)nc2-c2ccc(Br)cc2)n1	–	–	31	–	–	–
C[C@@H]1CN([C@@H](C)CO)S(=O)(=O)c2ccc(C#CCN(C)C)cc2O[C@H]1CN(C)Cc1ccc2c(c1)OCO2	·	·	·	·	·	–
O=C(NC(=S)Nc1cccc([N+](=O)[O-])c1)c1ccco1	–	·	–	–	–	49
Nc1ccc(C#Cc2ccc3oc4ccccc4c(=O)c3c2)cc1	–	–	–	–	–	42
Cn1c(CCN2CCCCC2)nc2cc(NC(=O)NC3CCCCC3)ccc21	–	–	–	–	–	–
CCC(=O)Nc1ccc(C(=O)N/N=C/c2cc(Br)c(OC)cc2OC)cc1	–	–	24	–	–	–
COc1cccc2cc(C(=O)N3CCc4ccccc4C3)c(=O)oc12	–	–	–	–	–	78
Cc1nc2cc(C(F)(F)F)ccc2n1CCNc1nc(-c2ccc([N+](=O)[O-])c(Cl)c2)cs1	–	–	25.0	–	–	–
SMILES	SMARCA2 act	Vif inh	GRIN3A LBD mod	NadD block	SKN-1 inh	esBAF inh
O=C(O)c1ccc(N=N/C(=N\Nc2ccc(C(=O)O)cc2)c2ccccc2)cc1	–	–	23.2	–	–	–
O=Cc1ccc(OC(=O)c2cc(Cl)nc3ccccc23)cc1	–	–	–	–	–	·
COc1ccccc1C(=O)NCCC(=O)NC1CCCCC1C (stereo unspecified)	–	–	–	–	–	–
Cc1[nH]c2ccccc2c1C(=O)COC(=O)c1c(-c2ccccc2Cl)noc1C	–	–	23.9	–	–	·
COc1ccc(-c2csc(C(C)(O)c3ccccc3)n2)cn1 (stereo unspecified)	–	–	·	–	–	–
COC(=O)c1ccc(-c2ccc(OC)c([C@H]3[C@H]4C=CC[C@@H](C)[C@@H]4C(=O)N3Cc3ccccc3)c2)cc1	–	·	–	–	–	78.8
O=C(N/N=C/c1cn(-c2cccs2)nc1-c1ccccc1)c1ccc(O)cc1	–	–	12	–	–	·
COc1ccc2nc(NC(=O)c3ccc(NC(=O)C4CCCO4)cc3)sc2c1 (stereo unspecified)	–	–	20	–	–	–
CCC(=O)N1C[C@@H](C)[C@H](OC)CN(C)C(=O)c2ccc(NC(=O)c3ccc(OC)cc3)cc2OC[C@H]1C	·	·	·	·	·	–
Cc1nn(-c2ccccc2)c(N2CCCC2)c1/C=N/NC(=O)c1cc2ccccc2cc1O	–	–	–	39	–	·
O=C(c1cccc(NC2=NC3CS(=O)(=O)CC3S2)c1)N1CCN(c2cccc(Cl)c2)CC1 (stereo unspecified)	–	–	–	–	–	–
Clc1ccccc1Cn1nnc(-c2cccs2)n1	–	–	–	–	–	56
Cc1ccc(/C(N)=N/OC(=O)c2ccc3ccccc3c2)cc1	–	–	27.0	–	–	·
COc1ccc(-c2cc3cccc(OC)c3oc2=O)cc1	–	–	–	–	–	–
CCC(=O)Nc1ccc2c(c1)OC[C@H](C)N(C(=O)Cc1ccccn1)C[C@@H](C)[C@H](OC)CN(C)C2=O	·	·	·	·	·	–
CCOc1nc(N2CCCCC2)nc(-n2cc(-c3ccccc3)nn2)n1	–	55	–	–	–	–
COc1ccc(NC(=O)CC2C(=O)N(c3cccc(OC)c3)C(=O)N2CCC(C)C)cc1 (stereo unspecified)	–	–	11.2	–	–	–
COc1cccc(OCCCCSc2ncccn2)c1	–	–	–	–	–	54.6
Oc1ccc(Br)cc1/C=N/NC(=S)NCCc1ccccc1	–	–	23	–	–	–
COc1ccc2oc(=N)c(C(=O)Nc3ccccc3)cc2c1	–	–	–	–	–	–
CCC(Sc1nc2ccccc2c(=O)[nH]1)C(=O)Nc1ccc(C(C)=O)cc1 (stereo unspecified)	–	–	–	–	–	70
COc1ccc(CCN2CCCC(CN(C)C(=O)c3ccoc3)C2)cc1 (stereo unspecified)	–	–	–	–	–	62
CCCC(=O)Nc1ccc2oc(-c3ccc(OC)c(Br)c3)nc2c1	–	–	–	–	–	–
COc1ccc(NC(=O)Nc2ccc3c(c2)C(=O)N([C@H](C)CO)C[C@@H](C)[C@H](CN(C)C(=O)NC(C)C)O3)cc1	·	·	·	·	·	–
O=[N+]([O-])c1ccc(/C=N/Nc2nc(N3CCCCC3)nc(N3CCCCC3)n2)cc1	–	–	–	–	–	·
C[C@H](CO)N1C[C@H](C)[C@@H](CN(C)Cc2ccncc2)Oc2ncc(C#CCN(C)C)cc2C1=O	·	·	·	·	·	–
C/C(=N\NC(=O)CNc1cccc(C)c1)c1ccc(Br)s1	–	–	11.5	–	–	·
C[C@@H]1CN([C@@H](C)CO)C(=O)c2cc(NC(=O)C3CC3)ccc2O[C@H]1CN(C)Cc1ccncc1	·	·	·	·	·	–
